According to PubChem BioAssay:
This is one part of the list. The source made the active and inactive calls.

Key:
[1] = target: Inward rectifier potassium channel 2 (Mus musculus) (UniProt P35561); experiment: inhibition of Kir2.1 inward rectifier potassium flux – cell-based, FluxOR thallium flux, duplicate, confirmation (AID 2032); settings: Kir2.1-expressing cells, FluxOR thallium flux fluorescence, at 10 µM; stronger effect = lower value
[2] = parental HEK293 cell activity, no Kir2.1 – FluxOR thallium flux, duplicate, single concentration, counter-screen for Kir2.1 inhibitor project, confirmation (AID 2105;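 active = dye signal at least 3 control SD above or below untreated wells in both duplicates, raw fluorescence within 3, either direction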;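 as to FluxOR signal as % of negative control (100 = no effect): percent is based on the flux ratio of peak minus minimum fluorescence over baseline F0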); settings: parental HEK293 cells, FluxOR thallium flux fluorescence, at 10 µM; 0% = unstimulated blank wells
[3] = parental CHO-K1 cell activation, no KCNQ2 – FluxOR thallium flux, duplicate, counter-screen for KCNQ2 potentiator project, confirmation (AID 2282;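 active = signal rise of at least 3 SD above the untreated control mean, in both duplicate wells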;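 also: counter screen of KCNQ2 potentiator hits so any rise reflects channel-independent effects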); settings: parental CHO-K1 cells, FluxOR thallium flux fluorescence; at 10 µM; stronger effect = higher value; zero = vehicle mean+3SD, 100% = vehicle-minus-blank window
[4] = target: Potassium voltage-gated channel subfamily KQT member 1 (Homo sapiens) (UniProt P51787); experiment: KCNQ1 activation in stable CHO cells – cell-based, FluxOR thallium flux, selectivity assay for KCNQ2 potentiator project, confirmation (AID 2283;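 active = fluorescence ratio rise of at least 3 SD of vehicle wells above their mean, in both replicate wells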;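 also: 0% = vehicle mean plus 3 SD and 100% = vehicle minus unstimulated blank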); settings: FluxOR thallium flux fluorescence, at 10 µM, stronger effect = higher value, beyond 3SD, as % of vehicle-control signal
[5] = target: Potassium voltage-gated channel subfamily KQT member 2 (Rattus norvegicus) (UniProt O88943); experiment: KCNQ2 potassium channel activity enhancers – cell-based, CHO, FluxOR thallium flux, duplicate, confirmation (AID 2287;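 active = fluorescence ratio rising 3 SD or more over the vehicle control mean in both replicates, plus primary screen hit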;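 also: peak minus minimum thallium fluorescence divided by baseline after K/Tl stimulus; 0% = vehicle mean plus 3 SD and 100% = vehicle minus unstimulated blank difference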); settings: CHO-KCNQ2 cells, FluxOR thallium flux fluorescence; at 10 µM; stronger effect = higher value
[6] = target: Inward rectifier potassium channel 2 (Mus musculus) (UniProt P35561); experiment: PubChem AID 2345; settings: HEK293 Kir2.1, FluxOR thallium flux fluorescence; at 10 µM; stronger effect = higher value;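 also: 0% = vehicle mean plus 3 SD and 100% = vehicle minus no-stimulus blank window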
[7] = target: Potassium voltage-gated channel subfamily KQT member 2 (Rattus norvegicus) (UniProt O88943); experiment: W236L mutant KCNQ2 current enhancers – cell-based, rat KCNQ2 W236L, CHO, automated patch clamp, mechanism study for KCNQ2 potentiator project (AID 2558;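 active = current increase at least 3 SD of the untreated controls above them in both duplicate recordings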); settings: at 25 µM
[8] = target: Potassium voltage-gated channel subfamily KQT member 1 (Homo sapiens) (UniProt P51787); experiment: blockers of human KCNQ1 channel – cell-based, Tl flux, duplicate, confirmation (AID 588353;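 active = primary screen active, with duplicate mean exceeding buffer control mean plus 3 SD of buffer wells, cut at about 28% in these data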;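 also: 0% = buffer control ratio and 100% = XE991 inhibitor control ratio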); settings: KCNQ1 cell line, FluxOR thallium flux fluorescence; at 10 µM; stronger effect = higher value
[9] = nonspecific activity in CHO-K1 cells without KCNQ1 – parental CHO cells, Tl flux, counter-screen for KCNQ1 inhibitor project (AID 588366;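 active = mean of duplicate thallium-flux fluorescence ratios in parental host cells more than 5 SD below the buffer control mean, cut at about 0.38 in these data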;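 also: ratio is peak minus minimum fluorescence divided by baseline fluorescence; actives read low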); settings: parental CHO-K1, FluxOR thallium flux fluorescence ratio; at 10 µM; stronger effect = lower value; zero means no signal rise above baseline
[10] = target: Potassium voltage-gated channel subfamily KQT member 1 (Homo sapiens) (UniProt P51787); experiment: block of human KCNQ1 potassium current – cell-based, automated electrophysiology, orthogonal assay, confirmation (AID 624120;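 active = KCNQ1 current drop exceeding 3 SD of negative control wells, seen in both duplicate runs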); settings: KCNQ1-CHO cells, automated patch clamp current; at 10 µM
[11] = target: Potassium voltage-gated channel subfamily KQT member 2 (Rattus norvegicus) (UniProt O88943); experiment: block of rat KCNQ2 potassium channel – cell-based, selectivity assay for KCNQ1 inhibitor project (AID 651746;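 active = mean percent inhibition of the KCNQ2 thallium signal more than 5 SD above the buffer-only control wells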); settings: KCNQ2 cells, FluxOR thallium flux fluorescence, at 10 µM; stronger effect = higher value
[12] = target: T1, Potassium voltage-gated channel subfamily E member 1 (Homo sapiens) + Potassium voltage-gated channel subfamily KQT member 1 (Homo sapiens) (UniProt P15382+P51787); experiment: block of human IKs channel complex – CHO-K1 cells, thallium flux, FluxOR, selectivity assay for KCNQ1 inhibitor project (AID 652147;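 active = mean percent inhibition of duplicate wells above the buffer-only control mean plus 3 SD of those controls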); settings: KCNQ1/KCNE1 cells, FluxOR thallium flux fluorescence; at 10 µM
[13] = nonspecific flux increase, KCNQ1-free cells – parental CHO cells, counter-screen for KCNQ1 potentiator project (AID 493006;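 active = duplicate-averaged activation above buffer control mean plus 5 SD of those controls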;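 as to activation: fluorescence ratio of max minus min over baseline after K+ and Tl+ depolarization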); settings: parental CHO-K1 cells, FluxOR thallium flux, at 10 µM; stronger effect = higher value
[14] = target: Potassium voltage-gated channel subfamily KQT member 1 (Homo sapiens) (UniProt P51787); experiment: enhancement of KCNQ1 channel thallium flux – FluxOR thallium flux, CHO cells, duplicates, confirmation (AID 493007;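 active = potentiation averaged over duplicate wells exceeding buffer-only control mean by more than 3 SD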;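 as to outcome: cells depolarized by a potassium plus thallium sulfate stimulus after compound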;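 as to potentiation: 0% = buffer-only wells and 100% = R-L3 activator control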); settings: KCNQ1 cell line, FluxOR thallium flux fluorescence, at 10 µM; stronger effect = higher value, % of reference activator effect, buffer zero
[15] = target: Potassium voltage-gated channel subfamily KQT member 2 (Rattus norvegicus) (UniProt O88943); experiment: KCNQ2 thallium flux enhancement – KCNQ2-CHO-K1 cells, selectivity assay for KCNQ1 potentiator project (AID 493009;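 active = mean duplicate potentiation above the buffer control mean plus 5 SD of buffer wells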;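 also: assay conditions were tuned for KCNQ1 rather than KCNQ2 modulators; signal is max minus min fluorescence divided by baseline after thallium stimulus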); settings: FluxOR thallium flux fluorescence, at 10 µM; stronger effect = higher value, scaled: buffer 0, activator control 100
[16] = target: Potassium voltage-gated channel subfamily KQT member 1 (Homo sapiens) (UniProt P51787); experiment: KCNQ1 activators by electrophysiology – IonWorks patch clamp, KCNQ1-CHO cells, orthogonal assay for KCNQ1 potentiator project, confirmation (AID 493184;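 active = current rise at least 3 SD above the untreated control mean in each of two repeat wells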); settings: automated patch clamp current, at 10 µM; stronger effect = higher value
[17] = target: T1, Potassium voltage-gated channel subfamily E member 1 (Homo sapiens) + Potassium voltage-gated channel subfamily KQT member 1 (Homo sapiens); experiment: KCNQ1-E1 channel activation – thallium flux, CHO-K1 KCNQ1/E1 cells, selectivity assay for KCNQ1 potentiator project, confirmation (AID 493186;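 active = mean duplicate activation above the buffer control mean plus 5 SD of those controls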); settings: FluxOR thallium flux, at 10 µM

Potassium voltage-gated channel subfamily KQT member 1 (Homo sapiens), sequence (P51787 whole entry, looked up): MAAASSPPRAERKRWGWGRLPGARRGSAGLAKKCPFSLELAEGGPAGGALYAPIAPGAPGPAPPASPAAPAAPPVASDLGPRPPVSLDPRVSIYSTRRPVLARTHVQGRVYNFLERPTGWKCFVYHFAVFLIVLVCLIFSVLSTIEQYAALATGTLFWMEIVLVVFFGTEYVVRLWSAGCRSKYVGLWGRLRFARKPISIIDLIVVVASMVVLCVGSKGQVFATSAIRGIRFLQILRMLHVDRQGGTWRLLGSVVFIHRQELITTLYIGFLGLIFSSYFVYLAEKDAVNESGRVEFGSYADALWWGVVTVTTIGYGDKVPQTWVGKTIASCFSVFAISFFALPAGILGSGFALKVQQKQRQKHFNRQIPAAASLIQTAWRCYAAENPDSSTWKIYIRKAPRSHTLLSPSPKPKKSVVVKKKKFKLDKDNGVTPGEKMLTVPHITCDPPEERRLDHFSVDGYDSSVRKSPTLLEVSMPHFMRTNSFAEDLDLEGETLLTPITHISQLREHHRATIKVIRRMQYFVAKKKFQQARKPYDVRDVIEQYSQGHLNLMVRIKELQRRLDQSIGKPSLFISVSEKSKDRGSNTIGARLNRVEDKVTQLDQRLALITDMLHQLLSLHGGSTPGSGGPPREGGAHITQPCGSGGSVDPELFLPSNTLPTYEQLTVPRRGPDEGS
Inward rectifier potassium channel 2 (Mus musculus), sequence (P35561 whole entry, looked up): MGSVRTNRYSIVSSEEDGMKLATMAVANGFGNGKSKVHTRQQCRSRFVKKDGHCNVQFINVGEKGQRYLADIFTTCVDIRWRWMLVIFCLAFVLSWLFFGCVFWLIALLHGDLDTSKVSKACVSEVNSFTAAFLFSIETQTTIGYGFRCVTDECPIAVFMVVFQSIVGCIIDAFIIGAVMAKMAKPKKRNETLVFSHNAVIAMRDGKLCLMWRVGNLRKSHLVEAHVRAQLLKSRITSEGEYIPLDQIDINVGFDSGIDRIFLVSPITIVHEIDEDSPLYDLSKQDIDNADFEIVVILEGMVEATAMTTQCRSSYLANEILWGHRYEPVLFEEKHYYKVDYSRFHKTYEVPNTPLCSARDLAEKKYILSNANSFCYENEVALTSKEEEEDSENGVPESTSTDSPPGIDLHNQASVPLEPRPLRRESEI
T1 sequence (P51787 whole entry, looked up): as the sequence (P51787 whole entry, looked up) above

FC(F)(F)c1cccc(NC(=S)Nc2cccc(Cl)c2)c1
active: inhibition [8] 112%
inactive: outcome [1] | outcome [2] | activity increase over 3SD of controls [3] -22.1% | activation over 3SD threshold [4] -10.3% | potentiation, less the hit threshold [5] -4.8% | activity over 3SD threshold [6] -40.2% | outcome [7] | fluorescence ratio (Tl flux) [9] 0.527 | outcome [10] | outcome [11] | outcome [12]

CC(C)(C)C1CCC(C(=O)NCC(c2cccs2)N2CCOCC2)CC1 (stereo not given)
active: potentiation, less the hit threshold [5] 13.3%
inactive: activity increase over 3SD of controls [3] -27.5% | activation over 3SD threshold [4] -18.7% | activity over 3SD threshold [6] -57.7% | outcome [7]

Cc1ccc(S(=O)(=O)N2CCN(C(=O)COC(=O)c3c(C)cc(C)cc3C)CC2)c(C)c1
inactive: outcome [1] | outcome [2] | activity increase over 3SD of controls [3] -0.8% | activation over 3SD threshold [4] -20.8% | activity over 3SD threshold [6] -17.6% | outcome [7]
active: potentiation, less the hit threshold [5] 14.7%

COc1ccc(NC(=O)/C(Cl)=C(/Cl)S(=O)Cc2ccc(C)cc2)cn1 (stereo not given)
active: potentiation, less the hit threshold [5] 0.8%
inactive: outcome [1] | outcome [2] | activity increase over 3SD of controls [3] -1.5% | activation over 3SD threshold [4] -20.5% | activity over 3SD threshold [6] -44.7% | outcome [7]

CCn1c(=S)[nH]c2sc3c(c2c1=O)CCCCC3
inactive: outcome [1] | activity increase over 3SD of controls [3] -14.2% | activation over 3SD threshold [4] -21.6% | activity over 3SD threshold [6] -16.8% | outcome [7] | outcome [16]
active: FluxOR signal as % of negative control (100 = no effect) [2] 402% | potentiation, less the hit threshold [5] 43.5% | activation [13] 516% | potentiation [14] 258% | potentiation [15] 530%

Cc1ccc(NC(=O)C2CC2c2ccccc2)cc1 (stereo not given)
inactive: outcome [1] | outcome [2] | activity over 3SD threshold [6] -35.9% | outcome [7]
active: activity increase over 3SD of controls [3] 58.6% | activation over 3SD threshold [4] 64.2% | potentiation, less the hit threshold [5] 26.2%

O=C(NCc1ccc2c(c1)OCO2)c1ccc(Cl)s1
inactive: outcome [1] | outcome [2] | activity over 3SD threshold [6] -17.6% | outcome [7]
active: activity increase over 3SD of controls [3] 5.5% | activation over 3SD threshold [4] 49.7% | potentiation, less the hit threshold [5] 16.7%

Cc1[nH][nH]c(=O)c1C(c1ccc(-c2ccc(Cl)cc2)o1)c1c(C)[nH][nH]c1=O
inactive: outcome [1] | outcome [2] | outcome [13] | outcome [15] | outcome [16] | outcome [17]
active: potentiation [14] 27.5%

Cc1cccc(NC(=O)CSC(N)=O)c1C
inactive: outcome [1] | outcome [2] | activity increase over 3SD of controls [3] -5% | activation over 3SD threshold [4] -15.2% | activity over 3SD threshold [6] -46.1% | outcome [7]
active: potentiation, less the hit threshold [5] 56.1%

CCOC(=O)c1c(NC(=S)NC)sc2c1CCCC2
inactive: outcome [1] | activation over 3SD threshold [4] -17.4% | activity over 3SD threshold [6] -37.6% | outcome [7] | outcome [16]
active: FluxOR signal as % of negative control (100 = no effect) [2] 196% | activity increase over 3SD of controls [3] 6.2% | potentiation, less the hit threshold [5] 16.6% | activation [13] 318% | potentiation [14] 73% | potentiation [15] 289%

CCN(CC(=O)NC(=O)NCc1ccccc1)Cc1nc2ccccc2c(=O)[nH]1
inactive: outcome [1] | outcome [2] | activity increase over 3SD of controls [3] -2.8% | activation over 3SD threshold [4] -14.6% | potentiation, less the hit threshold [5] -3% | activity over 3SD threshold [6] -39% | outcome [7]

CCn1cc(CN2CCC(C(=O)Nc3cccc(-c4cccc(Cl)c4)c3)CC2)cn1
active: Tl flux remaining, % of negative control (stronger effect = lower value) [1] 55%
inactive: outcome [2] | outcome [13] | outcome [14] | outcome [16]

CS(=O)(=O)c1sc(C(=O)NC(=S)Nc2ccc(OC(F)(F)F)cc2)c2c1C=CCC2
active: activation over 3SD threshold [4] 45.7% | potentiation [14] 92% | potentiation [15] 168%
inactive: outcome [1] | outcome [2] | activity increase over 3SD of controls [3] -1.6% | potentiation, less the hit threshold [5] -3.3% | activity over 3SD threshold [6] -36.7% | outcome [7] | outcome [13] | outcome [16]

CCc1ccc(NC(=O)C(=O)NNC(=O)c2cccs2)cc1
active: FluxOR signal as % of negative control (100 = no effect) [2] 310% | activation over 3SD threshold [4] 85.7% | potentiation, less the hit threshold [5] 26.8% | activation [13] 360% | potentiation [14] 159% | potentiation [15] 421%
inactive: outcome [1] | activity increase over 3SD of controls [3] -16% | activity over 3SD threshold [6] -22.9% | outcome [7] | outcome [16]
